This is part of a sample that, as a whole, favours compounds with a hit. Of some 83,000 tested, about 20% had one in any assay.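 Results are percent growth after 48 hours of single-concentration exposure. 100 means growth as in untreated cells, lower positive values show inhibition; negative values down to -100 show cell death.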 A number with no mark means an inactive call. The source made the active and inactive calls. Rule for the calls: active = growth percent below 10; inactive = the rest.
Assays:
Assay in all cases: NCI-60 one-dose screen, 48 h (100 = growth as untreated, 0 = no growth, -100 = all killed)
Settings in all cases: 10 µM unless noted
DU-145 prostate = tested on: DU-145 prostate
K-562 leukemia = tested on: K-562 leukemia
MALME-3M melanoma = tested on: MALME-3M melanoma
MDA-MB-231 breast = tested on: MDA-MB-231 breast
RXF 393 renal = tested on: RXF 393 renal
SF-268 CNS = tested on: SF-268 CNS
SF-295 CNS = tested on: SF-295 CNS
SF-539 CNS = tested on: SF-539 CNS
UACC-257 melanoma = tested on: UACC-257 melanoma
M14 melanoma = tested on: M14 melanoma
HT29 colon = tested on: HT29 colon
SNB-75 CNS = tested on: SNB-75 CNS
SNB-19 CNS = tested on: SNB-19 CNS
U251 CNS = tested on: U251 CNS
PC-3 prostate = tested on: PC-3 prostate
SK-MEL-5 melanoma = tested on: SK-MEL-5 melanoma
UACC-62 melanoma = tested on: UACC-62 melanoma
LOX IMVI melanoma = tested on: LOX IMVI melanoma
SK-MEL-28 melanoma = tested on: SK-MEL-28 melanoma

Structure (SMILES) | growth (DU-145 prostate) | growth (K-562 leukemia) | growth (MALME-3M melanoma) | growth (MDA-MB-231 breast) | growth (RXF 393 renal) | growth (SF-268 CNS) | growth (SF-295 CNS) | growth (SF-539 CNS) | growth (UACC-257 melanoma) | growth (M14 melanoma) | growth (HT29 colon) | growth (SNB-75 CNS) | growth (SNB-19 CNS) | growth (U251 CNS) | growth (PC-3 prostate) | growth (SK-MEL-5 melanoma) | growth (UACC-62 melanoma) | growth (LOX IMVI melanoma) | growth (SK-MEL-28 melanoma)
O=C(O)c1ccc(-c2ccc(/C=N/Nc3nc(Nc4ccccc4)nc(N4CCCCC4)n3)o2)cc1 | 66.7% | 67.5% | 59% | 96.5% | 65.4% | 71.7% | -21.9% (active) | 75.2% | 93.9% | 83.1% | 63.4% | 65.7% | 61% | 43.2% | 65.6% | 71.5% | 67.6% | 68.6% | 78.9%
CCN(CC)CCCOc1ccc2ncnc(Nc3ccc(Oc4cccc(C(F)(F)F)c4)c(Cl)c3)c2c1 | 3.42% (active) | -28.6% (active) | -76.2% (active) | -42.2% (active) | -64.9% (active) | 35.1% | -61.7% (active) | -87.5% (active) | -60.5% (active) | -72% (active) | -44.6% (active) | 33.9% | 30.9% | -28.6% (active) | 8.76% (active) | -100% (active) | -33.8% (active) | -100% (active) | -89.1% (active)
Nc1[nH]c(=S)nc2oc(-c3ccccc3)c(-c3ccccc3)c12 | 106% | 95.2% | 108% | 103% | 93% | 95.9% | 96.1% | 98.6% | 102% | 106% | 101% | 90.3% | 98% | 103% | 97.4% | 102% | 91.5% | 98% | 101%
O=C1NC(=O)/C(=C/c2c(-c3ccccc3)nc3sc(COc4ccccc4)nn23)S1 | 105% | 82.6% | 102% | 73.3% | 112% | 106% | 94.3% | 103% | 104% | 96.1% | 117% | 108% | 95.6% | 96.7% |  | 97.9% | 90% | 57% | 110%
Clc1c(Cl)[n+](Cc2ccc3ccccc3c2)cn1Cc1ccc2ccccc2c1 | 32.6% | -3.01% (active) | -14.1% (active) | 7.04% (active) | -7.52% (active) | 20.8% | 45.6% | 58.6% | -37.7% (active) | -31.9% (active) | -69.4% (active) | 10.3% | 26.8% | -82.6% (active) | 3.79% (active) | -79.7% (active) | -42.8% (active) | -21.4% (active) | 16.1%
